PP5 inh – inhibitors of human protein phosphatase 5 (PP5); purified PP5c, OMFP substrate fluorescence; inhibition, % at 6.7 µM; 320,000 compounds, 0.18% hits;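 active = inhibition above the campaign's mean inhibition across all tested compounds plus 3 SD, cut at about 9.5% in these data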;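 also: 0% = DMSO only and 100% = 100 µM cantharidin control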
Beta cell apopt – beta cell apoptosis inhibition. INS-1E cytokine-induced death, ATP luminescence, 48 h; percent of positive-control rescue, neutral wells zero. protection from apoptosis, % (no concentration beside the values). 300,000 compounds, 0.8% hits;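 active = Every replicate reaches about 75%, or at least half do and their mean reaches it too, limit read from the data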;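 also: 0% = cytokine-treated negative control wells and 100% = positive control rescue; higher means more ATP so stronger rescue from cytokine killing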
SKKanGAS inh – SKKanGAS growth inhibition; 300,000 compounds, 1.3% hits; S. pyogenes SKKanGAS, kanamycin growth, BacTiter-Glo, 6 h; inhibition, % at 7.5 µM;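 active = mean replicate score, as percent of positive control median, at least 50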;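 also: strain carries kanamycin resistance gene driven by streptokinase promoter and grows in 40 µg/ml kanamycin; loss of luminescence reflects streptokinase promoter inhibition or plain growth inhibition; 0% = median of DMSO wells and 100% = positive control at its reference dose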
CSC inhib – cancer stem cell inhibition; cancer stem cell-like cells viability, luminescence; inhibition, % at 7.5 µM; 300,000 compounds, 1.1% hits; AID 2717; in the data active = inhibition above about 75%; tested in HMLE shEcad cells
PP1 counter – blocks human PP1-alpha phosphatase, a PP5 counter-screen; 320,000 compounds, 0.9% hits; inhibition, % at 6.7 µM; purified PP1alpha, OMFP fluorescence;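 active = inhibition above the mean inhibition of all tested compounds plus 3 SD, computed separately for each screening campaign, cut at about 15% in these data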
Target sequence (P62136 whole entry, looked up): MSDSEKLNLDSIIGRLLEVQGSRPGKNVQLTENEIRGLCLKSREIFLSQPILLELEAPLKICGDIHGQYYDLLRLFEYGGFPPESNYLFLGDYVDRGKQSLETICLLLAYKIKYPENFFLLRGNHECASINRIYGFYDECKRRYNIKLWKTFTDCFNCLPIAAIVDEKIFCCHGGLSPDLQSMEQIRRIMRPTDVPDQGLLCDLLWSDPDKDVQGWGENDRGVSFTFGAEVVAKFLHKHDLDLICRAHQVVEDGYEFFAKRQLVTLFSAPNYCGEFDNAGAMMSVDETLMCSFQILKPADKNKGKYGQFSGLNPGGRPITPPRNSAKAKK
PP5 conf – confirmation of human PP5 phosphatase inhibitors; shares compounds with PP5 inh; 460 compounds, 22% hits; Purified PP5, fluorogenic phosphatase substrate, fluorescence; inhibition, % at 6.7 µM; AID 2331; in the data active = inhibition above about 9.5%
PP1 inh counter – PP1 phosphatase inhibition, counter-screen for PP5 inhibitors; shares compounds with PP5 inh; inhibition, % at 6.7 µM; AID 2355; PP1 enzyme, fluorescent phosphatase substrate; 460 compounds, 4% hits; in the data active = inhibition above about 16%
Active calls of the source: *; · = no result given. Sampled rows, rich in hits. Any-hit rate of the full collection: about 3.1%.

SMILES | PP5 inh | Beta cell apopt | SKKanGAS inh | CSC inhib | PP1 counter | PP5 conf | PP1 inh counter
C=CCn1c(SCC(=O)Nc2sccc2C(N)=O)nc2ccc(Cl)cc2c1=O | 2.7 | 25.0 | 35.3 | 2.8 | 10.8 | · | ·
O=C1CC(c2ccc(O)cc2)Oc2cc(O)cc(O)c21 (stereo not given) | 1.3 | 1.3 | 0.4 | -2.5 | -0.9 | · | ·
Cc1noc(C(=O)Nc2cccc(O)c2)c1Cl | -0.5 | 4.3 | -6.2 | 4.8 | -2.4 | · | ·
CCOC(=O)C(=O)Nc1ccc(F)cc1 | -1.8 | 0.6 | -5.8 | 4.3 | -2.5 | · | ·
CCN(CC)CCOc1ncnc2c1oc1ccccc12 | 0.2 | -1.5 | -2.7 | -10.1 | 1.9 | · | ·
Nn1c(N2CCCCC2)nc2ccccc21 | 2.1 | · | 5.0 | -0.8 | -1.0 | · | ·
Cc1csc(NC(=O)C2C3C=CC(O3)C2C(=O)O)n1 (stereo not given) | 15.5* | -7.0 | 3.4 | 5.3 | -2.1 | 15.1* | 14.2
Cc1ccc(-n2nc3c(c2NC(=O)/C=C\c2ccc4c(c2)OCO4)CSC3)c(C)c1 | 1.3 | · | 1.9 | -13.0 | 14.0 | · | ·
COc1ccc(C(=O)c2nccc3cc(OC)c(OC)cc23)cc1OC | 13.1* | -8.3 | · | 3.3 | 2.5 | 48.0* | 7.3
Cn1c2ccccc2c(=O)n2c(=O)c3ccccc3cc12 | 10.9* | -0.4 | 4.5 | 10.2 | 0.3 | 29.1* | -4.3
Cn1c(SCC(=O)NC2CCCCC2)nnc1-c1cccnc1 | 0.2 | 1.2 | -16.4 | · | 0.0 | · | ·
CC(C)C[C@H](NC(=O)c1nc[nH]c1C(=O)N[C@@H](CCCCNC(=O)OC(C)(C)C)C(=O)OC(C)(C)C)C(=O)OCc1ccccc1 | 10.9* | 12.9 | 18.4 | 28.4 | 12.9 | 7.6 | 9.4
COc1cccc(-c2cc(C(=O)Nc3cnn(Cc4ccc(F)cc4)c3)no2)c1 | 13.6* | -3.9 | -4.4 | 9.6 | -2.6 | -0.4 | -3.7
O=c1[nH]c(Nc2ccccc2)cc2ccccc12 | 10.8* | -1.5 | 1.6 | 3.8 | -0.5 | 33.9* | 0.0
O=C(NC1(O)C(=O)c2ccccc2C1=O)c1c(Cl)cccc1Cl | 16.4* | -2.7 | -6.8 | 6.4 | 2.8 | 41.5* | 7.4
CN(C)CCNC(=O)c1ccc(Sc2ccc(Br)cc2)c([N+](=O)[O-])c1 | -1.2 | 1.4 | 3.8 | 67.4 | -0.1 | · | ·
C[C@H](CO)N1C[C@H](C)[C@@H](CN(C)S(=O)(=O)c2ccc(F)cc2)Oc2ccc(NC(=O)C3CC3)cc2C1=O | · | 0.9 | · | -10.6 | · | · | ·
Cc1ccc(-n2nc(C(=O)O)nc2-c2ccccc2)cc1 | -1.3 | -3.6 | 0.3 | 16.6 | 12.0 | · | ·
CC(=O)c1cccc(-c2ccc3c(=O)[nH]c(Nc4ccccc4)cc3c2)c1 | 9.7* | -1.0 | 33.6 | 9.8 | 13.4 | 29.4* | 20.9*
Cc1cc(C)cc(NC(=O)C2C3C=CC(O3)C2C(=O)O)c1 (stereo not given) | 19.9* | -4.4 | -3.1 | -5.2 | 1.4 | 0.0 | 18.9*
C/C(=N\Nc1ccc([N+](=O)[O-])cc1)c1cc2ccccc2o1 | 5.8 | 0.0 | -1.7 | 29.9 | -1.4 | · | ·
C(=N\Nc1nc2ccccc2[nH]1)/c1ccccn1 | · | · | 25.4 | · | · | · | ·
COc1ccc(S(=O)(=O)N(C)C)cc1NC(=O)CSc1nncs1 | 2.6 | -2.6 | -4.2 | -1.5 | 1.1 | · | ·
COc1ccc(C(C)C)cc1S(=O)(=O)N1CC(C)OC(C)C1 (stereo not given) | 10.0* | -2.8 | -2.9 | -6.1 | -6.0 | -2.9 | -2.6
Cc1sc(NC(=O)Cc2ccc3c(c2)OCO3)nc1-c1ccc2c(c1)CCN2C(=O)c1cccc(F)c1 | 1.2 | 18.0 | 29.8 | 23.9 | 9.2 | · | ·
SMILES | PP5 inh | Beta cell apopt | SKKanGAS inh | CSC inhib | PP1 counter | PP5 conf | PP1 inh counter
CCOC(=O)N1C(=O)C2(CCCCC2)N(c2ccccc2Cl)C1=S | -0.7 | -3.9 | 2.0 | -12.0 | 1.2 | · | ·
O=C(/C=C/c1ccc(F)cc1)NC(Cc1c[nH]c2ccccc12)C(=O)O (stereo not given) | 4.1 | 4.2 | -3.3 | -9.9 | 0.7 | · | ·
CC(C)(C)OC(=O)NCCCC[C@H](NC(=O)c1nc[nH]c1C(=O)NC1CCN(C(=O)OC(C)(C)C)CC1)C(=O)OC(C)(C)C | 11.4* | 25.5 | 17.5 | -7.7 | 9.7 | 8.8 | 9.5
COc1cc(NC(=O)c2cccc(NC3=NC4CS(=O)(=O)CC4S3)c2)cc(OC)c1OC (stereo not given) | 0.9 | -1.3 | 1.6 | -7.8 | -3.3 | · | ·
COC(=O)C1(C)NC(c2ccc(O)cc2)C2C(=O)N(c3ccc(F)cc3)C(=O)C21 (stereo not given) | 10.0* | -3.6 | -9.4 | 2.3 | -4.0 | -7.4 | -5.5
C[C@H](NC(=O)c1nc[nH]c1C(=O)N[C@@H](CCCCNC(=O)OC(C)(C)C)C(=O)OC(C)(C)C)C(=O)OC(C)(C)C | 9.6* | 5.7 | 8.4 | -3.8 | 7.9 | 5.3 | 5.7
CCOc1cc(CNc2ncc(-c3ccc(OC)cc3)n2C)ccc1O | 10.5* | -0.3 | 0.5 | -10.8 | 0.1 | 1.3 | -2.6
COc1ccc(CN2C=C3C(=O)C(C)(OC(=O)C4CCCC4)C(=O)C=C3C=C2c2ccsc2)cc1 (stereo not given) | 6.7 | 0.0 | 7.7 | -7.3 | 13.8 | · | ·
CCN(CC)C1=CC2=CC(=C(C#N)C#N)CCC2CC1 (stereo not given) | -60.7 | 5.3 | · | -1.2 | -47.2 | -141.7 | -48.2
CCc1ccccc1NC(=O)C1C2C=CC(O2)C1C(=O)O (stereo not given) | 21.1* | -1.7 | 0.1 | -3.1 | 6.7 | -2.1 | 4.5
O=C(O)c1cccc(Nc2nc(-c3cc4ccccc4oc3=O)cs2)c1 | · | · | 19.7 | · | · | · | ·
CCOC(=O)c1c(-c2cccc3ccccc23)csc1NC(=O)C1C2CCC(O2)C1C(=O)O (stereo not given) | 10.8* | -10.6 | 27.1 | -0.5 | 6.3 | 0.0 | 2.4
O=C1C(c2ccccc2)=[N+]([O-])c2ccccc21 | 10.3* | 46.8 | -2.4 | 81.8* | -3.3 | 36.0* | 87.6*
O=C(Cc1ccccc1)c1c[nH]c(C(=O)NC2CCCC2)c1 | -0.3 | -1.6 | -8.5 | -0.8 | -3.5 | · | ·
COc1ccc(-c2cc(=O)oc3c(C)c(OC(C)C(=O)NCc4ccccn4)ccc23)cc1 (stereo not given) | 1.4 | · | -3.4 | -0.6 | -0.8 | · | ·
